Measurements taken from PubChem BioAssay AID878 (University of Pittsburgh Molecular Library Screening Center, 2007).
The campaign covered roughly 200,000 compounds. About 65 (0.03%) were called active.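 Rule for the calls: active = activation of at least 50% relative to the plate's high and low controls in the primary single-dose screen; inactive = activation below 50%.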 What follows is part of a selection rich in actives, with near analogues and random picks from the rest.

assay: compounds producing H2O2 with reducing agent – biochemical, NIH compound library profiling, artefact control for MLSCN library redox annotation, primary screen (AID 878); settings: DTT-dependent redox cycling H2O2, phenol red/HRP absorbance; at 10 µM; hits give high values; 100% = 100 µM peroxide control, 0% = buffer;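 note: compound incubated with DTT at 0.8 mM final as the reducing agent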

activation, inactive:
Cc1cc(NC(=O)CSCc2ccccc2C)no1 -0.39%
O=C(/C=C/Sc1ncn[nH]1)c1ccc(Cl)cc1 1.23%
O=C(N/N=C/c1ccco1)c1ccc(C(=O)N/N=C/c2ccco2)o1 -0.77%
CC(C)Cn1c(N)c(C(=O)COC(=O)CN2C(=O)C3CC=CCC3C2=O)c(=O)n(C)c1=O (configuration not stated) -0.26%
Cc1ccc(C)c(NC(=S)NNC(=S)Nc2ccc(C(C)C)cc2)c1 -1.35%
O=C(CN1CCCCCC1)Nc1ccc(Br)cc1Br 0.33%
Cc1cc(C)cc(N(CC(=O)N2CC=C(c3ccccc3)CC2)S(=O)(=O)c2c(C)noc2C)c1 -1.64%
CCc1ccc(CN(C)C(=O)CCc2nnc(-c3ccc(-c4ccccc4)cc3)o2)nc1 -1.14%
Cc1ccc(-n2c(C)cc(/C=N\NC(=O)CC(=O)NC(C)C)c2C)cc1 0.08%
O=C(C1CC1)N1N=C2CCCCC2C1(O)C(F)(F)F (configuration not stated) -0.33%
COc1ccc(C(=O)Nc2sc(C)c(C)c2CN2CCOCC2)cc1 -0.23%
CCN(CC)C(=O)c1sc2nc(-c3ccccc3)ccc2c1N 0.13%
CN(c1ccc2nc3ccccc3c(=O)n2n1)C1CCCCC1 -0.26%
COC(=O)c1c(NC(=O)CN2CCN(S(=O)(=O)c3ccccc3[N+](=O)[O-])CC2)sc2c1CCC(C)C2 (configuration not stated) 0.62%
CCCC1(C(=O)OCC)NC(c2ccc(N(C)C)cc2)C2C(=O)N(c3ccc4c(c3)OCCO4)C(=O)C21 (configuration not stated) 0.78%
C=CCn1nc(-c2ccccc2)c2c(C)onc2c1=O -0.48%
CCC(=O)N(Cc1cc2ccccc2[nH]c1=O)c1ccc(OC)cc1 -0.34%
CCCCN=C1C([N+](=O)[O-])=CC=C2C1=NC1(CCCCC1)N2O 0.33%
CN(/C(=N/S(=O)(=O)c1cccs1)c1ccccc1)c1ccc(O)cc1 -0.71%
COc1cc(/C=C/C(=O)OCC(=O)NC(=O)NCc2ccccc2)ccc1OCC#N -0.39%
COc1ccc2nc(Nc3nc(-c4ccncc4)cs3)sc2c1 -0.22%
CCN1CCN(CC(=O)c2cc(OC)c(OC)c(OC)c2)CC1 -2.87%
CCc1cccc(OC2OC(CO)C(O)C(O)C2NC(C)=O)c1 (configuration not stated) -0.96%
COc1ccc(NC(=O)c2cc3nc(-c4ccccc4)cc(C)n3n2)cc1OC -0.08%
Cc1ccc(OCC(=O)Nc2cccc3c2CCCC3)cc1C 1.68%
Cc1ccc(CC(=O)Nc2ccc(OC(F)F)c(Cl)c2)cc1C 0.61%
Cc1nc(NC(=O)C2CCCCC2)sc1C 1.88%
Cc1ccc(NC(=O)c2oc(=O)c3ccccc3c2-c2ccccc2)c(C)c1 -0.2%
O=C(Nc1ccccc1)c1cc2ccccc2[nH]1 -0.39%
O=C(Cc1ccccc1)NNC(=O)C1CCN(c2ncccn2)CC1 -0.49%
CCOC(=O)NC(=O)C(=CNc1cccc(OC)c1)C(=O)NC(=O)OCC -0.29%
CC1Cc2ccccc2N1S(=O)(=O)c1c(N)n(C)c(=O)n(C)c1=O (configuration not stated) -1.16%
Cc1ccccc1NC(=O)c1ccc(COc2ccc3c(C)cc(=O)oc3c2)cc1 0.57%
CCOCCCNC(=O)C(NC(=O)c1ccc(=O)[nH]c1)c1ccc(Cl)cc1 (configuration not stated) -3.26%
CC(Nc1ccccc1)c1cccnc1 (configuration not stated) -1.74%
CCN1C(=O)/C(=c2\s/c(=C3\Sc4ccccc4N3C)c(=O)n2C)N(C)C1=S -0.11%
CCOC(=O)C1=C(c2ccc(OC)cc2)C(=O)c2ccccc2C1=O 0.28%
COc1ccc(/C=C/C(=O)c2ccc(NS(=O)(=O)c3ccc(C)cc3)cc2)cc1O 0.57%
O=C(NC1CCCCCC1)c1cccnc1Sc1ccc(Cl)cc1 -0.04%
O=C(COC(=O)c1ccc(F)cc1)Nc1nc2ccc([N+](=O)[O-])cc2s1 -0.91%
CCOCCCNC(=O)C(=O)NCCCOCC -0.48%
CNC(=O)C(=O)N/N=C/c1ccccn1 0.83%
Cc1ccc(S(=O)(=O)/N=C(/Nc2ccc3[nH]c(=O)[nH]c3c2)c2ccccc2)cc1 -0.98%
Cc1ccc(CNC(=O)COc2ccc3c(c2)CCC3)cc1 -0.27%
CCOC(=O)c1c(N)nn(C(=O)c2ccccc2)c1-c1ccccc1 -2.05%
Cc1ccccc1-n1nnnc1SCCCC(=O)c1ccc(F)cc1 0.87%
COC(=O)/C(C#N)=C/c1occc1C -0.05%
COC(=O)NNC1=CC(=O)CC(C)(C)C1 0.51%
COc1ccc(OC)c(NC(=O)CN(Cc2ccc(Cl)cc2)S(C)(=O)=O)c1 -0.61%
CN(C)c1ccc(-n2cccc2/C=N/n2cnnc2)cc1 -0.65%
CCC1CCCCN1C(=O)CSc1nc(C)cc(C)n1 (configuration not stated) -1.65%
CCOC(=O)c1c(C)[nH]c(=S)c(C#N)c1-c1ccccc1 -0.47%
N#Cc1c(NC(=O)c2ccc(N3CCOCC3)c([N+](=O)[O-])c2)sc2c1CCCC2 0.09%
COC(=O)c1ccccc1NS(=O)(=O)c1ccc2[nH]c(=O)[nH]c2c1 0.27%
COc1ccc(S(=O)(=O)N/N=C\c2ccc(OC)c(COc3ccc(C)cc3[N+](=O)[O-])c2)cc1 0.79%
CN(C)/C=C(/C(=O)c1ccc(F)cc1)S(=O)(=O)c1ccc(F)cc1 -0.68%
O=C(NC(=S)Nc1ccc(NC(=O)c2cccs2)cc1)c1ccc([N+](=O)[O-])cc1 0.63%
COC(=O)C1=C(C(=O)OC)C(c2cc([N+](=O)[O-])ccc2O)c2sc(=O)[nH]c2S1 (configuration not stated) 0.35%
COc1ccc(Cl)cc1-n1c(C)cc(C(=O)OCC(=O)N2CC(=O)Nc3ccccc32)c1C 0.04%
CCCCC(O)(CCCC)C(=O)NN(C(=O)CCl)c1ccccc1 0.06%
CCOC(=O)C1(O)CC(C)=NN1C(=O)c1cccc(Br)c1 (configuration not stated) -0.77%
CCCCNC(=O)CCn1c(=O)c2ccccc2n(Cc2cc(C)ccc2C)c1=O 0.21%
CCOc1cc(NC(=S)NCCCOC)c(OCC)cc1NC(=O)c1ccco1 -0.65%
Cc1cc(CNCc2c(C(=O)N(C)Cc3ccccc3)nc3ccccn23)nn1C -1.78%
COC(=O)/C=C\C(=O)Nc1cccc([N+](=O)[O-])c1 0.27%
O=C(NCCCn1ccnc1)C(=O)c1cn(CC(=O)N2CCCCCC2)c2ccccc12 -0.37%
O=C(NNC(=O)C1CCN(c2ncccn2)CC1)c1ccccc1 3.9%
COc1cc(NC(=S)NCc2ccco2)c(OC)cc1Cl -0.01%
CCOC(=O)C1=C(CN2CCCCCC2)NC(=O)NC1c1cccc([N+](=O)[O-])c1 (configuration not stated) -10.2%
O=c1c2ccccc2c(-c2ccccc2)nn1-c1ccccn1 -0.18%
COc1cc(CC(=O)N/N=C/c2ccccc2)c([N+](=O)[O-])cc1OC -0.77%
CCOC(=O)Cc1ncccc1C(=O)Nc1ccc(OC)cc1 -0.93%
Cc1cc(C)c(C#N)c(SCC(=O)Nc2ccccc2)n1 0.39%
FC(F)(F)c1cccc(Cc2noc(CN3CCC(N4CCCCC4)CC3)n2)c1 0.44%
CCC(=O)/C(=C(/O)c1ccccc1)c1nc2ccccc2[nH]1 -0.31%
COc1ccc(C2=NN(c3ccccc3)C(c3cccs3)C2)cc1 (configuration not stated) 0.96%
COC(=O)c1ccccc1NC(=O)C1CC(=O)N(c2ccc(OC)cc2)C1 (configuration not stated) -0.76%
Cc1ccc(-n2c(SCC(=O)N/N=C/C=C/c3ccccc3[N+](=O)[O-])nc3ccccc3c2=O)cc1 0.36%
O=C(CSc1nc2ccccc2[nH]1)Nc1nc(-c2ccccc2)c(-c2ccccc2)o1 0.41%
CCc1nnc(NC(=O)C2CC(=O)N(c3ccc4c(c3)OCCO4)C2)s1 (configuration not stated) 0.21%
COc1ccc(CCNC(=O)C(=O)NCc2ccccc2C)cc1OC -0.24%
C=CCN(Cc1nc(-c2cc(OC)c3c(c2)OCO3)oc1C)C1CCS(=O)(=O)C1 (configuration not stated) -0.18%
C=CCNC(=S)NNC(=O)COc1c(Cl)cc(Cl)cc1Cl 0.34%
CO/N=C/CC(=O)c1ccc(OC)cc1 -0.35%
COc1ccc(CS(=O)/C(Cl)=C(/Cl)C(=O)Nc2ccc(OC)nc2)cc1 (configuration not stated) 0.27%
C=CCn1c2ccccc2c2nnc(SCc3[nH]c(=O)[nH]c3C(=O)CCCCC(=O)OCC)nc21 0.68%
CC(C)(C)C(=O)N(Cc1ccccc1)c1ccccn1 -0.82%
Cc1ccc(-c2cc(=O)c3ccc(Cl)cc3[nH]2)cc1 -1.26%
Cc1cccc(OC(=O)c2sc3ncn(C)c(=O)c3c2C)c1 0.69%
Cc1cc(NC(=O)CSc2nc3c(cc2C#N)CCCCC3)no1 -0.92%
CN(C)CCCO/N=C(\c1ccccc1)c1ccncc1 0.18%
COc1ccc(CCNC(=O)/C(C#N)=C2\N=C(NC(=O)c3cccs3)c3ccccc32)cc1 0.35%
